# Data: PubChem BioAssay (NCATS)
# Records with an inconclusive call do not appear. Entries that show only a call come without a potency. Active and inactive are the calls of the source. Calls follow the shape of the dose curve; as a rule, active = well fitted inhibition curve with a large enough effect; inconclusive = small, poorly fitted or top-dose-only effect; inactive = flat fitted curve, though single readings scatter.
# Experiments:
# [1] = biological target: Ubiquitin carboxyl-terminal hydrolase 1 (Homo sapiens) (UniProt O94782); test: Inhibitors of USP1/UAF1: Pilot qHTS (AID 504865);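 also: rhodamine fluorescence freed from ubiquitin-rhodamine substrate followed over time; top concentration of the series differs between compounds; nearly all actives have a fitted effect of over 35% in size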
# In short: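 USP1/UAF1 complex at 1 nM preincubated 15 min at room temperature with compound, then Ub-Rho substrate added at 150 nM final. Fluorescence (480/540 nm) read kinetically in 50 mM HEPES pH 7.8, 0.5 mM EDTA, 1 mM TCEP, 0.1 mg/ml BSA, 0.01% Tween-20.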
# AA1029 = test: qHTS profiling for inhibitors of Plasmodium falciparum proliferation (AID 504749); also: nearly all actives have a fitted effect of over 60% in size; also: potency is read from the fitted curve at half-maximal effect; conditions: P. falciparum in erythrocytes, SYBR Green DNA, 72 h; series mostly up to 28.7 µM
# In short: (§1)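 Each compound contacts P. falciparum-infected red blood cells for 72 h at 37 C; lysis buffer (Tris, EDTA, saponin, Triton X, SYBR Green I) is added and fluorescence measured next morning; values normalized to controls.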
# CP211 = test: as above; conditions: P. falciparum in erythrocytes, SYBR Green DNA, 72 h; series mostly up to 28.7 µM
# In short: as §1
# CP215 = test: as above; conditions: P. falciparum in erythrocytes, SYBR Green DNA, 72 h; series mostly up to 28.7 µM
# In short: as §1
# CP217 = test: as above; conditions: P. falciparum in erythrocytes, SYBR Green DNA, 72 h; series mostly up to 28.7 µM
# In short: as §1
# CP260 = test: as above; conditions: P. falciparum in erythrocytes, SYBR Green DNA, 72 h; series mostly up to 28.7 µM
# In short: as §1
# CP297 = test: as above; conditions: P. falciparum in erythrocytes, SYBR Green DNA, 72 h; series mostly up to 28.7 µM
# In short: as §1
# CP315 = test: as above; conditions: P. falciparum in erythrocytes, SYBR Green DNA, 72 h; series mostly up to 28.7 µM
# In short: as §1
# CP335 = test: as above; conditions: P. falciparum in erythrocytes, SYBR Green DNA, 72 h; series mostly up to 28.7 µM
# In short: as §1
# DIV14 = test: as above; conditions: P. falciparum in erythrocytes, SYBR Green DNA, 72 h; series mostly up to 28.7 µM
# In short: as §1
# DIV17 = test: as above; conditions: P. falciparum in erythrocytes, SYBR Green DNA, 72 h; series mostly up to 28.7 µM
# In short: as §1
# FAB9 = test: as above; conditions: P. falciparum in erythrocytes, SYBR Green DNA, 72 h; series mostly up to 28.7 µM
# In short: as §1
# ICS = test: as above; conditions: P. falciparum in erythrocytes, SYBR Green DNA, 72 h; series mostly up to 28.7 µM
# In short: as §1
# JCK = test: as above; conditions: P. falciparum in erythrocytes, SYBR Green DNA, 72 h; series mostly up to 28.7 µM
# In short: as §1
# N140 = test: as above; conditions: P. falciparum in erythrocytes, SYBR Green DNA, 72 h; series mostly up to 28.7 µM
# In short: as §1
# PC15 = test: as above; conditions: P. falciparum in erythrocytes, SYBR Green DNA, 72 h; series mostly up to 28.7 µM
# In short: as §1
# TAB113 = test: as above; conditions: P. falciparum in erythrocytes, SYBR Green DNA, 72 h; series mostly up to 28.7 µM
# In short: as §1
# TAB165 = test: as above; conditions: P. falciparum in erythrocytes, SYBR Green DNA, 72 h; series mostly up to 28.7 µM
# In short: as §1
# W2 = test: as above; conditions: P. falciparum in erythrocytes, SYBR Green DNA, 72 h; series mostly up to 28.7 µM
# In short: as §1
# Sequence of Ubiquitin carboxyl-terminal hydrolase 1 (Homo sapiens) (O94782 whole entry, looked up): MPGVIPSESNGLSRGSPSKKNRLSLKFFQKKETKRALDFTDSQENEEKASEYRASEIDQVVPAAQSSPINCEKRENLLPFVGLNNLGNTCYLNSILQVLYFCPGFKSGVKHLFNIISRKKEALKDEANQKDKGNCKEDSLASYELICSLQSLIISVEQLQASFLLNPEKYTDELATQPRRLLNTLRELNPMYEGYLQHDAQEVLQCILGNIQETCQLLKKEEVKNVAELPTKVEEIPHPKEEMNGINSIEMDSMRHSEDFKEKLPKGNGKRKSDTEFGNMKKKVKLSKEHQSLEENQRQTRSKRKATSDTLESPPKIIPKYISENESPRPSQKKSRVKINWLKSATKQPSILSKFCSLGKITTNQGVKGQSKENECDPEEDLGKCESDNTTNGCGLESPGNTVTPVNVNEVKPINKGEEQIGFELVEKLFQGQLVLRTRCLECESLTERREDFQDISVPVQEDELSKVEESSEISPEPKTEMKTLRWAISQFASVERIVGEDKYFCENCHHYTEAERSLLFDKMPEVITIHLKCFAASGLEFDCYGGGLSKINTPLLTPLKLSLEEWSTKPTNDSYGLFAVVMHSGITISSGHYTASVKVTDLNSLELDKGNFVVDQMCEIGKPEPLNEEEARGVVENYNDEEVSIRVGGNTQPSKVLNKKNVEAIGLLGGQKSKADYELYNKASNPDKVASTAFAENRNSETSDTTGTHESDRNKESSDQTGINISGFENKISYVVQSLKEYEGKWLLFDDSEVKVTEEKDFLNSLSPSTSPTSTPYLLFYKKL
SMILES,Potency [1],Potency (AA1029),Potency (CP211),Potency (CP215),Potency (CP217),Potency (CP260),Potency (CP297),Potency (CP315),Potency (CP335),Potency (DIV14),Potency (DIV17),Potency (FAB9),Potency (ICS),Potency (JCK),Potency (N140),Potency (PC15),Potency (TAB113),Potency (TAB165),Potency (W2)
CCCCCCCCCCCCCCCC(=O)OCC(COP(=O)(O)OCC[N+](C)(C)C)OC(=O)CCCCCCCCCCCCCCC (configuration not stated),inactive,inactive,inactive,inactive,inactive,inactive,inactive,inactive,inactive,inactive,inactive,inactive,inactive,inactive,inactive,inactive,inactive,inactive,inactive
O=C(OC[C@@H]1O[C@@](O)(COC(=O)c2cccnc2)[C@H](OC(=O)c2cccnc2)[C@H]1OC(=O)c1cccnc1)c1cccnc1,inactive,inactive,inactive,inactive,inactive,inactive,inactive,inactive,inactive,inactive,inactive,inactive,inactive,inactive,inactive,inactive,inactive,inactive,inactive
OCCOC[C@H]1O[C@H](OCCO)[C@H](OCCO)[C@@H](OCCO)[C@@H]1OCCO (tested in a mixture with another compound),inactive,inactive,inactive,inactive,inactive,inactive,inactive,inactive,inactive,inactive,inactive,inactive,inactive,inactive,inactive,inactive,–,inactive,inactive
CC(=O)NC1[C@H]([C@H](O)[C@H](O)CO)OC(C(=O)O)=C[C@H]1N=C(N)N (some centres not stated),inactive,inactive,inactive,inactive,inactive,inactive,inactive,inactive,inactive,inactive,inactive,inactive,inactive,inactive,inactive,inactive,inactive,inactive,inactive
C=C(NCc1ccccc1)c1ccccc1O,inactive,inactive,inactive,inactive,inactive,inactive,inactive,inactive,inactive,inactive,inactive,inactive,inactive,inactive,inactive,inactive,inactive,inactive,inactive
C=CCn1c(=O)n(C2OC(CO)C(O)C2O)c2nc(N)[nH]c(=O)c21 (configuration not stated),inactive,inactive,inactive,inactive,inactive,inactive,inactive,inactive,inactive,inactive,inactive,inactive,inactive,inactive,inactive,inactive,inactive,inactive,inactive
CC(C)(C)C(=O)OCC(=O)C1CCC2C3CCC4=CC(=O)CCC4(C)C3CCC12C (configuration not stated),inactive,inactive,inactive,inactive,inactive,inactive,inactive,inactive,inactive,inactive,inactive,inactive,inactive,inactive,inactive,inactive,inactive,inactive,inactive
OCC1O[C@H](O[C@H]2C(O)C(O)C(O)O[C@@H]2CO)C(O)C(O)C1O (some centres not stated),inactive,inactive,inactive,inactive,inactive,inactive,inactive,inactive,inactive,inactive,inactive,inactive,inactive,inactive,inactive,inactive,inactive,inactive,inactive
NC(=O)NC(CCC(=O)O)C(=O)O (configuration not stated),inactive,inactive,inactive,inactive,inactive,inactive,inactive,inactive,inactive,inactive,inactive,inactive,inactive,inactive,inactive,inactive,inactive,inactive,inactive
C[C@H]1[C@@H](OC(=O)CCC(=O)O)OC2OC3(C)CC[C@H]4[C@H](C)CC[C@@H]1[C@@]24OO3 (some centres not stated),inactive,6.3 nM (active),4.8 nM (active),5.4 nM (active),7.1 nM (active),5 nM (active),4.8 nM (active),12 nM (active),4.8 nM (active),3.4 nM (active),4.3 nM (active),4.5 nM (active),3.2 nM (active),–,3.2 nM (active),4.5 nM (active),2 nM (active),1.8 nM (active),1.9 nM (active)
C[C@H]1OC(OC2C(O)[C@@H](O)C(OC3C(O)[C@@H](O)C(O)O[C@@H]3CO)O[C@@H]2CO)[C@H](O)C(O)C1N[C@H]1C=C(CO)[C@@H](O)[C@H](O)C1O (some centres not stated),inactive,inactive,inactive,inactive,inactive,inactive,inactive,inactive,inactive,inactive,inactive,inactive,inactive,inactive,inactive,inactive,inactive,inactive,inactive
